Bioassay records: PubChem BioAssay, National Center for Advancing Translational Sciences (NCATS)
PI5P4K alpha inh: inhibitors of human PI5P4K alpha; 330,000 compounds, 1.2% hits; P48426; max response, %; PI5P4Kalpha enzyme, ADP-Glo luminescence, 60 min; stronger effect = lower value; active = max response of -50% or lower; inconclusive = between -30% and -50%; inactive = -30% or higher; also: value at the top dose of about 77 µM
Target sequence (P48426 whole entry, looked up): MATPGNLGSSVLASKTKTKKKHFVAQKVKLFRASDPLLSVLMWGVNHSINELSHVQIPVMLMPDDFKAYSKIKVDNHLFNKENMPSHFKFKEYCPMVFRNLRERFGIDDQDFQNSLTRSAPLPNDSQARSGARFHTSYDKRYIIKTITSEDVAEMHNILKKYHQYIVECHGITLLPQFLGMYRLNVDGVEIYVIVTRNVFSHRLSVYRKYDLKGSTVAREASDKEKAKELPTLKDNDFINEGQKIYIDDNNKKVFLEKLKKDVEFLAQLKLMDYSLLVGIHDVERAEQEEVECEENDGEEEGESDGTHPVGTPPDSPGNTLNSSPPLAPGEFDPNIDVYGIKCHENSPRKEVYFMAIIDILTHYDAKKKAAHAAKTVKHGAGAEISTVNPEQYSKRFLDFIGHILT
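Compounds were pin-transferred onto PI5P4Kalpha and substrate in HEPES pH 7.4 buffer with EGTA, CHAPS and 5% DMSO. ATP (5 microM final) started the reaction, which ran 60 minutes at room temperature before ADP-Glo detection.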
BAZ2B block: blocks human BAZ2B | Potency, µM (doses to about 114 µM), usual class: inhibitors | AlphaScreen BAZ2B-H3K14Ac peptide displacement | 360,000 compounds, 4.4% hits | Q9UIF8; also: nearly all actives have a fitted effect of over 60% in size
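Inhibition is scored as reduced AlphaScreen emission. The BAZ2B/b-H3(5-23)K14Ac complex (50 nM each) in PBS pH 7.4, 0.01% Tween-20 meets compound (up to 110 uM) for 30 min at RT before bead addition.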
HP1b binding inh: blocks HP1-beta chromodomain binding to methylated histone tails | AlphaScreen HP1-beta / biotin-H3K9me3 peptide binding | Potency, µM (series often up to 114 µM), usual class: inhibitors | AID 540317 | 390,000 compounds, 0.56% hits | P83916; also: nearly all actives have a fitted effect of over 70% in size
Target sequence (P83916 whole entry, looked up): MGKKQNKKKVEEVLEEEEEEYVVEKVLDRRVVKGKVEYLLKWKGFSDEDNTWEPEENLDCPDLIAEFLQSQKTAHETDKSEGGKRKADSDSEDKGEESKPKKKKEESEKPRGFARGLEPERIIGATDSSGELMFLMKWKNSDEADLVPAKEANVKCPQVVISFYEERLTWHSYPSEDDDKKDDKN
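HP1-beta protein (50 nM final) preincubated 30 min at room temperature with biotinylated H3(1-18)K9me3 peptide (50 nM) in PBS pH 7.4, 0.01% Tween-20, then compound added for 30 min. AlphaScreen streptavidin donor/nickel chelate acceptor beads (10 ug/mL final), 30 min dark, luminescence read.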
PLK1 PBD block: inhibitors of human PLK1 polo-box domain binding | 360,000 compounds, 2.8% hits | P53350 | Plk1 PBD binding of FITC phosphopeptide, fluorescence polarization | Potency, µM, actives largely listed as inhibitors | AID 720504; also: series mostly up to about 57 µM; nearly all actives have a fitted effect of over 65% in size
JMJD2A Tudor inh: JMJD2A Tudor domain (human) inhibition. O75164. AlphaScreen JMJD2A-Tudor / H3K4me3 peptide binding. Potency, µM (top dose mostly 114 µM), hits mostly inhibitors. 390,000 compounds, 4.4% hits; also: nearly all actives have a fitted effect of over 50% in size
G9a block: inhibitors of human histone lysine methyltransferase G9a; Q96KQ7; G9a H3K9 monomethylation, AlphaScreen, 2 h; Potency, µM (highest dose often 102 µM), hits mostly inhibitors; 350,000 compounds, 8.8% hits; AID 504332; also: nearly all actives have a fitted effect of over 75% in size
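AlphaScreen read-out: biotin-H3K9 peptide (500 nM) methylation by 20 nM enzyme with 20 uM SAM, 2 h at room temperature after 15 min compound preincubation; anti-monomethyl H3K9 antibody plus donor/acceptor beads, 10 min dark.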
A number is an active result; n = inactive; u = inconclusive; x = no result shown; ! = a repeat was not active; [ ] = remark or other dose. Compounds with a hit are over-represented: about 12% of the library has one in this group of screens. Unless noted, calls follow the shape of the dose curve; as a rule, active = well fitted curve in the direction sought with a large enough effect; inconclusive = small, poorly fitted or top-dose-only effect, or another doubt; inactive = no such curve, though single readings can be large; an effect the other way counts as inactive or inconclusive.

SMILES	PI5P4K alpha inh	BAZ2B block	HP1b binding inh	PLK1 PBD block	JMJD2A Tudor inh	G9a block
N#CC(c1ccccn1)c1ncc(C(F)(F)F)cc1Cl (stereo not drawn)	n	n	n	n	n	n[12.7 µM]
CCCC/C(O)=C1\C(=O)CCCC1=NCCc1c(C)[nH]c2ccc(OC)cc12	n	u	n	n	u	70.8µM
Cc1nonc1NC(=O)CSc1cn[nH]n1	n	n	n	n	n	50µM
CCOc1cc(C(=S)N2CCCC2)ccc1OCc1ccccc1	n	n	n	n	n	n
Nc1[nH]c(C(=O)c2ccccc2)c(-c2ccccc2Br)c1C(=O)c1ccccc1	n	x	x	n	x	x
COc1ccc(-c2cnc(SCC(=O)Nc3ccc4c(c3)OCO4)n2Cc2ccco2)cc1	n	u	u	n	20µM	25µM
Cc1cc(NC(=O)NC(=O)c2ccccc2F)no1	n	n	n	n	n	n
COC(=O)c1ccc(/C=C(\C#N)C(=O)NC(C)c2ccccc2)cc1 (stereo not drawn)	n	n	n	u	n	50µM
CCN1CCN(C(=O)/C=C/c2ccc(C)o2)CC1	n	n	n	n	n	10µM
CN(C)CCCNC(=O)c1ccccn1	x	n	n	n	n	n
COC(=O)c1ccc(-n2c(C)cc(/C=N/n3cnnc3)c2C)cc1	n	u	n	u	n[11.4 µM]	56.2µM
COc1ccc(C(=O)/C(C#N)=N/Nc2ccc([N+](=O)[O-])cc2)cc1	n	7.1µM	u	n	7.9µM	2µM
Cc1cc2[nH]c(=S)[nH]c2cc1C	u	n	39.8µM	5.97µM	u	1.78µM
CC(/C=N/N1CCN(Cc2ccccc2)CC1)=C\c1ccccc1	n	50µM	u	n	45µM	28µM
COc1ccc(NCc2cc3cc4c(cc3n(CC(=O)Nc3ccccc3)c2=O)OCO4)cc1	x	n	n	x	n	u
O=C(CCSc1ccccc1)Nc1ccc(S(=O)(=O)N2CCOCC2)cc1	n	56.2µM	n	n	n	n
c1ccc(CSc2nnnn2-c2ccccc2)cc1	x	n	n	n	n	n
Cc1cc(C(=O)Nc2ccccc2C(=O)O)ccc1NC(=O)COc1ccccc1Cl	u	n	n	u	n	22.4µM
N[C@@H]1CONC1=O	x	n	x	x	x	20µM!
O=C(/C=C/c1ccc([N+](=O)[O-])cc1)c1ccco1	n	n	n	n	n	n
COc1cc(C(c2c(C)[nH][nH]c2=O)c2c(C)[nH][nH]c2=O)ccc1OC(C)C	n	u	n	u	n	n
Nc1nc(Cl)nc2c1ncn2[C@@H]1O[C@H](COP(=O)(O)OP(=O)(O)OP(=O)(O)O)[C@H](O)[C@H]1O	x	x	x	x	x	n[12.7 µM]
O=C(N/N=C/c1cccnc1)c1ccc(O)cc1	n	n	n	n	n	n
CC(C)OC(=O)CNc1n[nH]c(=S)[nH]c1=O	n	n	n	n	79µM	25µM
COc1ccc(-n2c(=O)c3ccccc3c3ccccc3c2=O)c(OC)c1	n	n	n	n	n	10µM
SMILES	PI5P4K alpha inh	BAZ2B block	HP1b binding inh	PLK1 PBD block	JMJD2A Tudor inh	G9a block
COC(=O)c1c(-c2ccccc2)csc1N	n	u	u	11µM	n	u
CC(=O)Nc1cccc(NC(=O)CSc2ncc(-c3ccc(Cl)cc3)n2Cc2ccco2)c1	n	13µM	u	7.5µM	u	13µM
O=C(O)c1ccccc1C(=O)NCc1ccccc1	n	n	n	n	n	n[2.33 µM]
COc1cc(/C=N/NC(=O)c2sc(N)c(C#N)c2C)ccc1O	-84	n	n	n	n	n[12.7 µM]
O=C(O)c1ccccc1CSC1=NCCS1	n	n	n	17µM	n	n
COCCN=c1scc(-c2cccs2)n1/N=C(\C)c1ccco1	n	10µM	u	n	50.1µM	31.6µM
O=NN(CCCl)C(=O)NCC1=C[N+](=O)CC=C1	n	x	x	n	x	x
O=C(Cn1cc(/C=C\[N+](=O)[O-])c2ccccc21)Nc1ccccc1	n	n	n	n	n	n
CCOc1ccccc1NC(=O)/C=C/c1ccc(S(=O)(=O)N2CCOCC2)cc1	n	n	n	n	n	50.1µM
COc1ccc(CCNC(=O)Nc2ccccc2[N+](=O)[O-])cc1	n	n	n	u	n	50µM
Cc1cccc(NC(=O)Nc2cccs2)c1C	x	n	n	x	n	1µM
O=C(Cc1cccs1)Nc1ccc(Cl)cc1	n	n	n	u	n[11.4 µM]	n
COc1cc(/C=C/C(=O)O)cc(S(=O)(=O)Nc2ccc3cn[nH]c3c2)c1OC	n	n	n	n	n	n[2.33 µM]
COc1cc2nc(NC(=O)c3ccc(S(=O)(=O)N4CCCC4)cc3)sc2cc1OC	x	n	n	x	n	n
Cc1ccc(S(=O)(=O)c2cc3c(=O)n4ccccc4nc3n(CCCN3CCOCC3)c2=N)cc1C	n	n	n	n	n	n
CSc1ccccc1NC(=O)Cn1nc([N+](=O)[O-])cc1C	n	n	n	u	n	28µM
COc1ccc2c(c1)/C(=N/OC(=O)c1cccs1)CCC2	n	n	n	n	n	n
COc1cccc(CN(C(=O)c2cccc(C)c2)C2CCS(=O)(=O)C2)c1 (stereo not drawn)	x	n	n	x	n	n
COc1ccc(S(=O)(=O)N2CCCCC2)cc1NC(=O)C1CSC2(C)CCC(=O)N12 (stereo not drawn)	n	n	n	n	n	x
CCN(Cc1ccccc1)C(=O)C1CCN(Cc2sccc2C)CC1	n	n	u	n	2.8µM	8.9µM
CCCCCCC/C=N/Nc1nnc(Cc2ccccc2)c(=O)[nH]1	n	u	n	n	u	n
O=C(O)c1ccc(N/N=C/c2ccc(OC(=O)c3cccc(Cl)c3)cc2)cc1	n	50µM	u	21µM	n[11.4 µM]	n[12.7 µM]
CCN(CC)c1ccc(/C=N/n2c(-c3ccccc3Br)n[nH]c2=S)cc1	n	u	u	n	u	2.8µM
COc1ccc(-c2[nH]c(-c3ccc(Cl)cc3)nc2SCC(=O)NCC2CCCO2)cc1 (stereo not drawn)	x	n	n	x	n	n
CC(/C=C/c1ccc(C)o1)=C\C(=O)O	n	n	n	n	n	8.9µM
COc1ccc(-c2csc(C(C)(O)c3cccc(F)c3)n2)cn1 (stereo not drawn)	n	x	x	n	x	x
COc1ccc(C2/C=C\CN(C(=O)C3CCCCC3)C(C)C(=O)N2Cc2ccc(F)cc2)cc1 (stereo not drawn)	x	x	n	x	n	x
N#CCCN1CCN(S(=O)(=O)c2cc(Cl)ccc2Cl)CC1	n	n	n	n	n	n
